# Test results from PubChem BioAssay (EPA / NIEHS).
# The source made the active and inactive calls. Rule for the calls: active = hit-call score of the fitted dose curve at least 0.9, where 1 is the maximum; inactive = score below 0.9.
# Read-out: Apoptosis regulator Bcl-2 (Homo sapiens) (UniProt P10415)
# Experiment: LTEA_HepaRG_BCL2: Life Technologies and Expression Analysis (LTEA) Assay for Bcl-2 gene using HepaRG (AID 2283475);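 note: BCL2 transcript by TaqMan qRT-PCR normalised to ACTB GAPDH and POLR2A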
# Conditions: mRNA level, 48 h; actives raise or lower the signal
# Method: LTEA_HepaRG is a cell based, multiplexed-readout assay that uses HepaRG, a human liver cell line, with measurements taken at 48 hours after chemical dosing on a 96-well plate.LTEA_HepaRG_BCL2 is one of 102 assay component(s) measured in the LTEA HepaRG cell culture assay. It is a marker of Cell proliferation, survival, death.Data from the assay component LTEA_HepaRG_BCL2 was analyzed into 1 endpoint. This assay endpoint, LTEA_HepaRG_BCL2, was analyzed with bidirectional fitting relative to DMSO as the negative control and baseline of activity. Using a type of inducible reporter, measures of mRNA induction for gain or loss-of-signal activity can be used to understand regulation of transcription factor activity. To generalize the intended target to other relatable targets, this assay endpoint is annotated to the cell cycle intended target family, where the subfamily is Cell proliferation, survival, death.
# A total of 1060 chemcials from the ToxCast library were tested in eight-point concentration-response experiments. Cell culture and cytotoxicity assays were conducted at Thermo Fisher Scientific's Custom Services facility (Madison, WI). A single lot of human HepaRG cells (Thermo Fisher Scientific, Frederick, MD) was used for the cell culture experiments. 96-well format collagen type I coated plates of human HepaRG cells were prepared using established methods. Briefly, cryopreserved HepaRG cells were thawed, plated at a density of approximately 100,000 cells/well in HepaRG Thaw, Plate, and General Purpose media (HPRG770, Thermo Fisher Scientific), and incubated for 48 hours. 0.5% DMSO was selected as vehicle control to balance the requisite need of DMSO in HepaRG cultures to maintain differentiation (for example, baseline metabolism, proportions of hepatocytes vs. cholangiocytes), while enabling further hepatic receptor pathway activation (for example, PXR and CAR) in response to chemical exposure. 48 hours after plating, the culture medium was replaced with HepaRG Serum-Free Incudtion Media. Cells were exposed to each test chemical in duplicate and maintained in CO2 incubators for another 48 hours. Chemical plates were thawed to room temperature and 200x concentrations of treatment groups were prepared. 8-point conentration-reponse curves were made with the highest exposure at 100 uM, followed by half-log dilutions, all in 0.5% DMSO. Each test plate contained variouse controls, induction positive controls (1mM phenobarbital), cytotoxicity positive controls ([…] aflatoxin B1), vehicle controls (0.5% DMSO), and total lysis controls (0.5% DMSO). Cell morphology images were taken using an Essen IncuCyte FLR automated microscope, with six 96-well plates imaged in about 24 minutes. Images were captured and exported and JPEG files. Spent culture media was transfered to black-well plates for the LDH assay, and remaining media was sorted at -80 C for later use. Cells were treated with RLT buffer and frozen until shipped for gene expression analysis. Total RNA was isolated from the cell suspension in 75 uL of Buffer RLT (Qiagen, Germantown, MD 20874) by Quintiles/Expression Analysis (Durham, NC) using a custom isolation procedure. Total RNA from each plate well was transferred to a preamplification plate. Fluidigm's 96.96 Dynamic ArrayTM (Fluidigm, Amsterdam, the Netherlands) technology was used for gene expression analyses by quantitative reverse transcription polymerase chain reaction (qRT-PCR, performed by Quintiles/Expression Analysis, Durham, NC)89. Standard TaqManTM Assays (Applied Biosystems/ThermoFisher Scientific, Foster City, CA) were used to assess the expression of 93 genes selected based on their selectivity and sensitivity to important hepatic receptors known to be modulated by environmental chemicals; importance in human hepatocyte functionality; and hepatotoxicity. […]
# Chain of Apoptosis regulator Bcl-2 (Homo sapiens) (P10415 whole entry, looked up): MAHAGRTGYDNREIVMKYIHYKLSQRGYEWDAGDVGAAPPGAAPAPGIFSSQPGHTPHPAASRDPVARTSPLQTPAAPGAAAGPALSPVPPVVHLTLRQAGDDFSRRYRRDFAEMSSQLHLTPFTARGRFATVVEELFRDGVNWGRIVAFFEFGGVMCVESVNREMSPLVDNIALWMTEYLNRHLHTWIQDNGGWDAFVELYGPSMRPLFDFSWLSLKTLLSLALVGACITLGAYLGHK
SMILES,outcome,AC50
O=S(=O)(O)c1ccc(N=Nc2c(O)ccc3cc(S(=O)(=O)O)ccc23)cc1,inactive,–
CCCCCCOC(=O)CC(CC(=O)OCCCCCC)(OC(=O)CCC)C(=O)OCCCCCC,inactive,–
OCCNCCO,inactive,–
c1ccc2cc3ccccc3cc2c1,inactive,–
OC(CCl)CCl,inactive,–
O=C1CN(N=Cc2ccc([N+](=O)[O-])o2)C(=O)N1,–,80.7 µM (active)
OC(Cn1cncn1)(Cn1cncn1)c1ccc(F)cc1F,inactive,–
CC(=O)c1ccccc1,inactive,–
O=C(O)c1cccc(C[C@@H]2COc3ccc(OCc4nc5cc(F)ccc5s4)cc3[C@@H]2O)c1,inactive,–
CCn1nc(C)c2c1C(=O)NCC(c1ccc(O)cc1)=N2,inactive,–
CCCCN1C(=O)[C@@H]([C@H](O)C2CCCCC2)NC(=O)C12CCN(Cc1ccc(Oc3ccc(C(=O)O)cc3)cc1)CC2,–,12.7 µM (active)
CC[C@H](C)C(=O)O[C@H]1C[C@H](O)C=C2C=C[C@H](C)[C@H](CC[C@@H](O)C[C@@H](O)CC(=O)O)[C@H]21,inactive,–
CC(C)CCCCCCOC(=O)C1CCCCC1C(=O)OCCCCCCC(C)C (stereo not given),inactive,–
Cc1ncc([C@@H](CCCCCCc2ccc3c(n2)NCCC3)CC(=O)O)cn1,inactive,–
C[C@]12C=CC(=O)C=C1CC[C@H]1[C@@H]3C[C@@H](O)[C@](O)(C(=O)CO)[C@@]3(C)C[C@H](O)[C@@]12F,inactive,–
OCC(CO)(CO)CO,inactive,–
O=C(O)[C@H](O)[C@@H](O)C(=O)O,inactive,–
CCCCCCCCN(C)C,inactive,–
CCCCCCCC/C=C\CCCCCCCC(=O)OC[C@@H](O)[C@H]1OC[C@H](O)[C@H]1O,inactive,–
OC[C@H]1O[C@@H]2O[C@H]3[C@H](O)[C@@H](O)[C@@H](O[C@H]4[C@H](O)[C@@H](O)[C@@H](O[C@H]5[C@H](O)[C@@H](O)[C@@H](O[C@H]6[C@H](O)[C@@H](O)[C@@H](O[C@H]7[C@H](O)[C@@H](O)[C@@H](O[C@H]1[C@H](O)[C@H]2O)O[C@@H]7CO)O[C@@H]6CO)O[C@@H]5CO)O[C@@H]4CO)O[C@@H]3CO,inactive,–

SMILES,outcome,AC50
CCOC(N)=O,inactive,–
NC(=O)N1c2ccccc2C=Cc2ccccc21,inactive,–
COc1cc(C(C)C)c2c(c1)S(=O)(=O)N(COc1cc(=O)n3cccc(OCCN4CCCCC4)c3n1)C2=O,–,22.1 µM (active)
O=C(O)c1ccc2c(c1)nc(C(=O)NC1CCN(C3CC3)CC1)n2Cc1cc(-c2ccc(Cl)s2)on1,inactive,–
O=S1(=O)CCCO1,inactive,–
NC(N)=O,inactive,–
CCc1ccc(O)c(C(C)(C)C)c1,inactive,–
OCCOCCOCCO,inactive,–
NC(=O)NN=Cc1ccc([N+](=O)[O-])o1,inactive,–
OCc1ccccc1,inactive,–
CCCCCCCCCC,inactive,–
Cc1nc(-c2ccccn2)ncc1C(=O)Nn1cc(C)c2cc(F)ccc21,inactive,–
CCOc1ccc2[nH]cc(C(=O)NCc3ccccc3)c(=O)c2n1,–,0.662 µM (active)
CCCCCOC(C)=O,inactive,–
CCCOc1ccc(S(=O)(=O)N2CCN(CC)CC2)cc1-c1nc2c(CC)n(Cc3ccccn3)nc2c(=O)[nH]1,inactive,–
CC(C)c1nnc2ccc(-c3ocnc3-c3cc(F)ccc3F)cn12,inactive,–
COc1cc2c(c(OC)c1OC)-c1ccc(OC)c(=O)cc1[C@@H](NC(C)=O)CC2,inactive,–
Cn1cc[nH]c1=S,inactive,–
CCCCCCCCCCCCCCO,inactive,–
CC(C)C(=O)Nc1ccc([N+](=O)[O-])c(C(F)(F)F)c1,–,90.3 µM (active)
